Compound activity deposited in PubChem BioAssay by several laboratories.
Rows were chosen to be rich in hits. Some 27% of all compounds tested hit in one or more screens of this group.
CYP2C19 inh – human CYP2C19 inhibition; AID 778; inhibition, % at 5 µM; CYP2C19 Supersomes, luciferin-H EGE luminescence, 30 min; 96,000 tested, 21% active; P33261;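 active = CYP2C19 inhibition above a set limit at 5 µM in the primary screen, cut at about 50% in these data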
Cav3 T inh – human Cav3.2 channel inhibition, primary screen | Cav3.2-expressing cells, Fluo-4 calcium fluorescence FDSS; active compounds read low | B-score at 10 µM | 100,000 tested, 4% active;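 active = single-dose well whose peak fluorescence ratio is a statistical outlier from its plate by either plate-standardised score or position-corrected B-score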
Target sequence (O95180 whole entry, looked up): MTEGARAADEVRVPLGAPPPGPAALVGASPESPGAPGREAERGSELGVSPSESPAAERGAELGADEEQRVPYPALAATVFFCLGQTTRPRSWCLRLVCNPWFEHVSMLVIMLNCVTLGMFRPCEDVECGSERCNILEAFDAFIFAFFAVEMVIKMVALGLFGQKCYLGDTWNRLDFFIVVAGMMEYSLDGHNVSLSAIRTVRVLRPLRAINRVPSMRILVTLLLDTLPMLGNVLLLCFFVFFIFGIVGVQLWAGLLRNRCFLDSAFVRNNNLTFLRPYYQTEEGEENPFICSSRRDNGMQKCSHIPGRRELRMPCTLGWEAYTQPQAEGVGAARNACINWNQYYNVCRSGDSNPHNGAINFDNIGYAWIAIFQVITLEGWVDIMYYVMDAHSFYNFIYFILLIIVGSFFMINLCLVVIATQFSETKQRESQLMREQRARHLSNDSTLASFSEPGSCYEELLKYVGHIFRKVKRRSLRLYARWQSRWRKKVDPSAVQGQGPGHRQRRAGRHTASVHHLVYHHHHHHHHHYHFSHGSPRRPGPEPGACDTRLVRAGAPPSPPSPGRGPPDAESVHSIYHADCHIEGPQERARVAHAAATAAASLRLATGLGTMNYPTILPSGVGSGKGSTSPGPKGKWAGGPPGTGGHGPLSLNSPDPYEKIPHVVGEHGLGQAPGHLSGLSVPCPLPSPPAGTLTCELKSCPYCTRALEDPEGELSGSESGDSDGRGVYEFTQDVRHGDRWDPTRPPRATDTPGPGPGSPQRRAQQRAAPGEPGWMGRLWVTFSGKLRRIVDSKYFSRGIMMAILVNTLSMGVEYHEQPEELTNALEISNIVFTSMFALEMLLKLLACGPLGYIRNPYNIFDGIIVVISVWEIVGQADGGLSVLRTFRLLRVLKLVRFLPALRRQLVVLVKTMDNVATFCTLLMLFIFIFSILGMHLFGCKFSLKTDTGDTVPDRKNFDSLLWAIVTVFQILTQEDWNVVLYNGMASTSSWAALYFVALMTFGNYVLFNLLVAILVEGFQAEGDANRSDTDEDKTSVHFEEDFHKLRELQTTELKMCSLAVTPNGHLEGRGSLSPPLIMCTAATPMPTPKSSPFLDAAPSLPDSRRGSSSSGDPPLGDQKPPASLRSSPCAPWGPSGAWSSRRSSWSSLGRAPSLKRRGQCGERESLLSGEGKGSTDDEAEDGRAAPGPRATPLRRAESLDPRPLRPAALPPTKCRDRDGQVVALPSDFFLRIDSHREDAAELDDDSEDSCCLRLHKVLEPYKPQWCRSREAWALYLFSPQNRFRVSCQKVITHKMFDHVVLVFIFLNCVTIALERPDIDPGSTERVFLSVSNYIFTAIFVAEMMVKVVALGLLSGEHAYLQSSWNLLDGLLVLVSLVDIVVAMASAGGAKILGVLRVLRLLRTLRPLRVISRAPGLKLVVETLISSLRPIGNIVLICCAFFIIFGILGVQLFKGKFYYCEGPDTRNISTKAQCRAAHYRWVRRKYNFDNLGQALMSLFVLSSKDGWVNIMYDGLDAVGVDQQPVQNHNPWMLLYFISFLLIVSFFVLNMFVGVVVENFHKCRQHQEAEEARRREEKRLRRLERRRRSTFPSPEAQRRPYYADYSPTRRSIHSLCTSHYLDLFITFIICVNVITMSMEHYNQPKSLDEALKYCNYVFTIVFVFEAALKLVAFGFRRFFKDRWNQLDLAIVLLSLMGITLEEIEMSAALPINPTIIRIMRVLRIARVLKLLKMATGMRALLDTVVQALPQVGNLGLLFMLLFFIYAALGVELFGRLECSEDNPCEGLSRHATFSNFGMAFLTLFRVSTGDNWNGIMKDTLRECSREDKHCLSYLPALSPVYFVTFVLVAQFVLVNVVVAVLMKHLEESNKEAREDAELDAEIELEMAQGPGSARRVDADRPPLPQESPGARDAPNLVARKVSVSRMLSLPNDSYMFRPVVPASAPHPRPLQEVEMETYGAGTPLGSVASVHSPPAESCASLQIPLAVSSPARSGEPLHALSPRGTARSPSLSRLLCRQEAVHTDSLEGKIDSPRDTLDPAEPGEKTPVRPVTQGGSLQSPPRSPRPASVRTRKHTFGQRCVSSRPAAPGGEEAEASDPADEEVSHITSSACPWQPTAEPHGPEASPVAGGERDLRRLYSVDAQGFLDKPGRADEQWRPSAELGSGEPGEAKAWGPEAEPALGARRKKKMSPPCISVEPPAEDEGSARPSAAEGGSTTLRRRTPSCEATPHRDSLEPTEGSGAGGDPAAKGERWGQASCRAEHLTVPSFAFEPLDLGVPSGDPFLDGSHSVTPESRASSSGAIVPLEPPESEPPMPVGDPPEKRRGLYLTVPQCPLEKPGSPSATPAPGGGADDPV
CYP2C9 inh – blocks human cytochrome P450 2C9 | P11712 | CYP2C9 Supersomes, luciferin-H conversion, luminescence | inhibition, % at 5 µM | 96,000 tested, 20% active | AID 777;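 active = blocking of liver enzyme CYP2C9 beyond about 50% at 5 µM, limit read from the data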
CYP2C9 activ – activators of human CYP2C9. activation factor at 5 µM. P11712. AID 1024. 96,000 tested, 1.4% active. recombinant CYP2C9, luciferin-H conversion, luminescence; active compounds read high; factor 1 = untreated enzyme, 0 = blocked;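 active = activation factor of 2 or more for CYP2C9 at a 5 µM dose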
CYP2C19 activ – increases human CYP2C19 enzyme activity; recombinant CYP2C19, luciferin-H EGE luminescence; active compounds read high; 0 = fully inhibited enzyme, 1 = untreated enzyme; activation factor at 5 µM; 96,000 tested, under 10 active; AID 1025;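 active = activation factor of at least 2 at 5 µM in the primary screen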
Of the large screens only hits and unclear results are named; the others gave an inactive call.

CCCc1cc(=O)[nH]c(/N=C(/NC(=O)C(C)N2C(=O)c3ccccc3C2=O)Nc2ccccc2)n1 (stereo unspecified)	CYP2C9 inh 62 (no result: Cav3 T inh)
O=C(CCCCn1c(=O)c2ccccc2n(Cc2ccc(Cl)cc2)c1=O)NCc1ccco1	none (no result: Cav3 T inh)
CCOC(=O)c1nnn(CC(=O)N2N=C(c3ccc(Cl)cc3)CC2c2ccc(OC)cc2)c1C(=O)OCC (stereo unspecified)	none (no result: CYP2C19 inh, CYP2C9 inh, CYP2C9 activ, CYP2C19 activ)
Cc1ccc2[nH]c3c(c2c1)CN(C(=O)CN1CCN(Cc2ccc4c(c2)OCO4)CC1)CC3	CYP2C19 inh 62, CYP2C9 inh 62
CCOC(=O)N1CCN(S(=O)(=O)c2ccc(Br)s2)CC1	CYP2C19 inh 88, CYP2C9 inh 81
O=C1c2ccccc2C(=O)N1CCc1csc(-c2ccccc2)n1	CYP2C19 inh 99.5
CCOc1ccc2nc(NC(=O)CSc3nc4cccnc4n3C)sc2c1	none
CC1CCCN(C(=O)CSCC(=O)N=c2sc3ccccc3n2C)C1 (stereo unspecified)	CYP2C19 inh 99
Cc1ccc(S(=O)(=O)NCCn2c(C)cc3ccccc32)cc1	CYP2C19 inh 67, CYP2C9 inh 68 (no result: Cav3 T inh)
Cc1nnc(NC(=O)C2CCCCC2)s1	none
N#Cc1nc(COc2ccc(Cl)cc2Cl)oc1N1CCN(c2ccccc2)CC1	CYP2C19 inh 58
COc1cccc(NC(=O)CN2C(=O)C3(OCCCO3)c3ccccc32)c1	none
O=C(c1ccc(NC2=NC3CS(=O)(=O)CC3S2)cc1)N1CCc2ccccc2C1 (stereo unspecified)	none
COc1ccc(CCNC(=O)CN2CCCc3ccccc32)cc1OC	CYP2C19 inh 74, CYP2C9 inh 59
CC(C)(C)N=Cc1cc(-c2ccccc2)sc1O	none
CCOC(=O)c1nc(NCc2cccnc2)c2ccccc2n1	none
COc1ccc(N(C(=O)COc2ccccc2)C2C=CS(=O)(=O)C2)cc1 (stereo unspecified)	none
CCC(C)n1c(=O)c(C(=O)Nc2ccccc2S(N)(=O)=O)c(O)c2ccccc21 (stereo unspecified)	Cav3 T inh -3.4
Cc1nn(C(=O)c2ccco2)c(C)c1Sc1ccc([N+](=O)[O-])cc1	none (no result: Cav3 T inh)
CC(=O)c1cccc(OCC(=O)c2cc(C)n(-c3cc(C)on3)c2C)c1	CYP2C19 inh 86, CYP2C9 inh 78
O=C(CCC1N=C2c3ccccc3N=C(SCc3ccccc3Cl)N2C1=O)NCc1ccco1 (stereo unspecified)	Cav3 T inh -4.2, CYP2C9 inh 60
O=C1OCC(CO)(CO)N=C1NNc1ccccc1Cl	CYP2C19 inh 50
Cc1nn(Cc2ccccc2)c2c1C(c1cccc(Cl)c1)C(C#N)=C(N)O2 (stereo unspecified)	CYP2C19 inh 85.1, CYP2C9 inh 90.8
CCOc1cc(-c2cc(-c3ccc(C)cc3)nc(N)c2C#N)ccc1O	CYP2C9 inh 84
O=C(COC(=O)CCN1C(=O)c2ccccc2C1=O)Nc1ccc(S(=O)(=O)N2CCCC2)cc1	CYP2C19 inh 54, CYP2C9 inh 96
C#CCNC(=O)C1=C[C@H](c2cn(C(C)=O)c3ccccc23)[C@@H](CCCO)[C@H](OCC)O1	none (no result: CYP2C19 inh, CYP2C9 inh, CYP2C9 activ, CYP2C19 activ)
COc1ccc(S(=O)(=O)NCCC(C)C)cc1C	CYP2C19 inh 85
CC(C)(Oc1ccc(Cl)cc1)C(=O)OCC(=O)Nc1ncc(Cl)cc1Cl	CYP2C19 inh 91, Cav3 T inh -6.9
COc1ccc(C2SCC(=O)N2CC23CC4CC(CC(C4)C2)C3)cc1 (stereo unspecified)	none
Cc1cc2oc(=O)cc(CN3CCN(C/C=C/c4ccccc4)CC3)c2cc1O	CYP2C9 inh 84
CCOC(=O)c1ccc2nc(NC(NC(C)=O)(C(=O)OC)C(F)(F)F)sc2c1 (stereo unspecified)	none
Fc1ccccc1-c1nc(-c2ccccc2)no1	none (no result: CYP2C19 inh, CYP2C9 inh, CYP2C9 activ, CYP2C19 activ)
C=C(C)COc1ccc(-c2n[nH]c(C)c2-c2ccc(OC)cc2)c(O)c1	none
O=C(COC(=O)COc1ccccc1)Nc1ccccc1OC(F)F	none
C/C=C(/C)C(=O)OC1c2c(ccc3ccc(=O)oc23)OC(C)(C)C1OC(=O)/C(C)=C\C (stereo unspecified)	Cav3 T inh -5.1 (no result: CYP2C19 inh, CYP2C9 inh, CYP2C9 activ, CYP2C19 activ)
COc1cccc(C2=NOC(C(=O)Nc3cccc(C(C)=O)c3)C2)c1OC (stereo unspecified)	CYP2C19 inh 58
Cn1c(CN2CCCCC2)nc2cc(NC(=O)c3cccs3)ccc21	CYP2C19 inh 99, CYP2C9 inh 87
O=C(COc1ccc(S(=O)(=O)N2CCCC2)cc1)NCc1ccco1	none
O=c1c2c3nc4ccccc4nc3n(/N=C/c3ccco3)c2ncn1CCC1=CCCCC1	CYP2C19 inh 54.7, CYP2C9 inh 57.9
C/C(=N\NC(=O)c1ccc(OC2CCCC2)cc1)c1ccc(C)s1	none
COc1ccc(CCNc2oc(-c3ccccc3OC)nc2C#N)cc1OC	CYP2C19 inh 98.2, CYP2C9 inh 72.4
Cc1ccc(NC(=O)C(C)N2C(=O)C3C4CC(C(Br)C4Br)C3C2=O)cc1 (stereo unspecified)	none
COc1ccccc1NS(=O)(=O)c1cccc2cccnc12	CYP2C19 inh 70
O=C(CS(=O)(=O)Cc1ccccc1)Nc1ccc(S(=O)(=O)N2CCCCCC2)cc1	Cav3 T inh -7.1
CCn1c(COc2cccc(C)c2)nnc1SCC(=O)Nc1cccc(C(=O)OC)c1	CYP2C9 inh 56
CCOc1cc(/C=N/NC(N)=O)cc(Br)c1OCC(=O)Nc1cccc2ccccc12	none
COc1ccc(NC(C)=O)cc1NC(C)C(=O)Nc1ccc(F)c(F)c1F (stereo unspecified)	CYP2C19 inh 70
Cc1oc2cc(O)ccc2c(=O)c1N1C(=O)c2ccccc2C1=O	CYP2C9 activ 2.2
O=C(CSc1ncn[nH]1)NCCOc1ccccc1	none
COc1ccc2c(C)c(C(=O)NCC(C)O)oc2c1OC (stereo unspecified)	none
CCOC(=O)/C(C#N)=C1/SC(C)C(=O)N1c1ccc(Br)cc1 (stereo unspecified)	CYP2C19 inh 95.4, CYP2C9 inh 71.8
COc1ccccc1NS(=O)(=O)c1ccc(C)c(C(=O)NCC2CCCO2)c1 (stereo unspecified)	none
Clc1ccc(OCc2nc(-c3ccncc3)no2)c(Br)c1	CYP2C19 inh 94, CYP2C9 inh 95 (no result: Cav3 T inh)
CSc1ccc(Cl)c(C(=O)OCC(=O)NC2CC2)c1	none
O=S(=O)(c1cccc2cccnc12)N1CCOCC1	CYP2C9 activ 4
CCCC[C@@H]1CNC(=O)C(=O)N1CC(C)(C)C	none (no result: CYP2C19 inh, CYP2C9 inh, CYP2C9 activ, CYP2C19 activ)
COC(=O)c1[nH]c2c(c1C)C(=O)CC(c1cc(OC)ccc1OC)C2 (stereo unspecified)	none
O=C(CC1C(=O)NC2CCCCC2N1C(=O)c1ccc(F)cc1)Nc1ccccc1 (stereo unspecified)	CYP2C9 inh 56
Cc1ccc(C(=O)c2c(NC(=O)c3ccccc3C)sc(C)c2C)cc1	CYP2C9 inh 78.1
N#Cc1nc(-c2ccco2)oc1NCc1ccco1	none
CCc1nnc(NC(=O)CSc2nnc(CNc3ccc(F)cc3)n2C2CCCCC2)s1	CYP2C19 inh 57, CYP2C9 inh 68
